Here are results for 22 compounds from PubChem BioAssay (Tox21).

A number with no mark means an inactive call. Records with an inconclusive call do not appear. Activity calls are given as the source filed them. Unless noted, calls come from the whole dose curve; as a rule, active = well fitted curve in the direction sought with a large enough effect in the repeat runs; inconclusive = weak or mixed curves; inactive = no such curve, though single readings can be large; an effect the other way counts as inactive or inconclusive.

Assay [1] is described as follows: qHTS assay for small molecules that induce genotoxicity in human embryonic kidney cells expressing luciferase-tagged ATAD5 (AID 651632). Note: nearly all actives have a fitted effect of over 15% in size. The method in brief:
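ATAD5-luc HEK293T, 2,000 cells/well; cpd or DMSO pin-transferred; 16 hr, 37C/5% CO2; Amplite 30 min RT; luminescence.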
For orientation: In qHTS, concentration-response curves come from the screen itself.

Assay [2] can be described thus: qHTS assay for small molecules that induce genotoxicity in human embryonic kidney cells expressing luciferase-tagged ATAD5 - cell viability (AID 651634; calls by dose curve; note: nearly all actives have a fitted effect of over 25% in size). The essentials: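 Fluorescence from CellTiter-Fluor, reporting protease activity within live cells, served as the viability read-out. HEK293T cells carrying luciferase-tagged ATAD5 had been treated with compound for 15.5 hr at 37C.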

The nature of assay [3]: qHTS assay for small molecule disruptors of the mitochondrial membrane potential - cell viability (AID 720634; calls by dose curve;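 note: human HepG2 liver cancer cells; series mostly up to about 83 µM; nearly all actives have a fitted effect of over 20% in size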). The method in brief:
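Cells: HepG2, 2,000/well, attached overnight. Compound 1 hr, 37 C/5% CO2. +m-MPI dye, +CellTiter-Glo 30 min RT. Readout: luminescence (ATP).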

Assay [4] can be described thus: qHTS assay for small molecule disruptors of the mitochondrial membrane potential (AID 720635). Note: potency is the fitted concentration of half-maximal effect. The method in brief: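 HepG2 cells (2,000/well) attached overnight at 37C, then took compound for 1 hr at 37C, 5% CO2. Mito-MPS dye was added for 30 min; fluorescence was read at 490/535 nm (monomers) and 540/590 nm (aggregates).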
A short description of assay [5]: qHTS assay to test for compound auto fluorescence at 590 nm (red) in HepG2 cells (AID 720674). The method in brief:
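Rose Bengal sodium served as the red fluorophore standard. HepG2 monolayers (overnight attachment, MEM with 10% FBS) were exposed to test compounds for 1 hr at 37 C and read at Ex 540/Em 590 nm.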

A short description of assay [6]: qHTS assay to test for compound auto fluorescence at 535 nm (green) in HepG2 cells (AID 720675).
The nature of assay [7]: qHTS assay to test for compound auto fluorescence at 460 nm (blue) in HEK293 cells (AID 720678). The essentials:
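Intrinsic compound fluorescence is recorded in live HEK293 cultures after overnight incubation at 37C, 5% CO2, using excitation 405 nm and emission 460 nm. Values are referenced to triamterene.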

A short description of assay [8]: qHTS assay to test for compound auto fluorescence at 590 nm (red) in HEK293 cells (AID 720679). The essentials:
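Red autofluorescence, HEK293 cells: 2,000 cells/well; attach 4-5 hr 37C; add 23 nL cpd or DMSO; incubate o/n 37C 5% CO2; read Ex540/Em590; Rose Bengal sodium reference.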

Assay [9] is described as follows: qHTS assay for small molecule agonists of the p53 signaling pathway - cell viability (AID 651633; calls by dose curve;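 note: p53RE-bla HCT reporter cells with a stable beta-lactamase p53 reporter; series mostly up to about 83 µM; nearly all actives have a fitted effect of over 30% in size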). The method in brief:
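p53RE-bla cells, seeded at 4,000 per well and rested 5 h at 37 C/5% CO2, received compounds in DMSO for 16 h at 37 C. CellTiter-Glo was then added, and luminescence was read after 30 min at room temperature to gauge cytotoxicity.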
% is set by controls: 0 for no effect and ±100 for the full control effect.

`CC(C)(CO)[C@@H](O)C(=O)NCCCO`: the call in assay [1], in [3], in [5], in [6], in [7] and in assay [8] was inactive. In addition, the Potency entry in [2] and in assay [4] was “inactive” each time.

Consider `Cn1c(=O)c2c(ncn2CC2OCCO2)n(C)c1=O`, for which the outcome in assay [1], in [3], in assay [5], in assay [6], in assay [7] and in [8] was inactive. In assay [2], the Potency entry was “inactive”.

In the case of `CCCCC(CC)C(=O)OC(C)C` (centres undefined), the result in [9], in assay [3], in assay [5], in [6], in [7] and in assay [8] was inactive. Also, in [2], the Potency result was “inactive”.

Consider `CC(CC(=O)O)CC(C)(C)C` (centres undefined), for which the call in assay [9], in assay [3], in assay [5], in [6], in [7] and in assay [8] was inactive. For the same compound, the Potency result in assay [2] was “inactive”.

As to `COc1ccc(/C=N/NC(=O)c2ccncc2)cc1OC`, the outcome in [9], in [3], in [5], in [6], in [7] and in [8] was inactive. The Potency result in assay [2] and in [4] was “inactive” throughout.

For `Nc1cc(Cl)cc(S(=O)(=O)O)c1O`, the outcome in assay [1], in assay [3], in assay [5], in assay [6], in assay [7] and in assay [8] was inactive.

Regarding `CN[C@@H]1[C@@H](O)[C@@H](O[C@@H]2[C@H](O)[C@H](O[C@H]3OC(CN)=CC[C@H]3N)[C@@H](N)C[C@H]2N)OCC1(C)O` (some centres undefined), the compound was called inactive in [1], in [3], in assay [5], in assay [6], in assay [7] and in assay [8]. Also, the Potency result in assay [2] was “inactive”.

Take `CCOC(=O)C(C)(C)C`: the call in assay [9], in assay [3], in assay [5], in assay [6], in assay [7] and in assay [8] was inactive. Further, the Potency result in [4] was “inactive”.

For the compound `Cc1nc([N+](=O)[O-])cn1-c1ccc([N+](=O)[O-])cc1`, the call in assay [9], in assay [3], in assay [5], in assay [6], in [7] and in assay [8] was inactive. The Potency entry in assay [2] and in [4] was “inactive” in each case.

As to `CN=C(NC#N)NCCSCc1csc(N=C(N)N)n1`, the result in assay [9], in assay [3], in assay [5], in assay [6], in assay [7] and in [8] was inactive. The Potency entry in [2] and in assay [4] was “inactive” each time.

As for `NC(Cc1c[nH]c2ccccc12)C(=O)O` (centres undefined), in [2], the Potency result was “inactive”. Besides, the compound was classed as inactive in assay [3], in assay [5], in assay [6], in assay [7] and in assay [8].

As to `CN(C1CCCCC1)S(=O)(=O)c1ccccc1N`, the compound was called inactive in [1], in assay [9], in assay [3], in assay [5], in assay [6] and in [7]. Also, the call in assay [8] was inactive.

With `O=CO`, the activity change, negative = cytotoxicity in assay [9] was 17.2% [at 8.08 µM]; in assay [3], 10.1% [at 8.08 µM]. The fluorescence, relative to Rose Bengal in [5] was 0.134% [at 9.17 µM]. In addition, the fluorescence, % of fluorescein control in assay [6] was -0.0157% [at 9.17 µM]. Moreover, the fluorescence, % of triamterene in assay [7] is 0.001% [at 9.17 µM]. In addition, the fluorescence, % of fluorescent control in assay [8] is 0.473% [at 9.17 µM].

With `O=S(=O)(O)CCO`, the call in [1], in assay [5], in [6], in assay [7] and in assay [8] was inactive. Besides, in assay [2], the Potency entry is “inactive”.

`COc1ccc(N=Nc2cc(C)c(N=Nc3ccc(S(=O)(=O)O)cc3)cc2OC)cc1`: the Potency result in [2] is “inactive”. In addition, the call in assay [3], in assay [5], in [6], in [7] and in [8] was inactive.

As for `CCC(C)N` (centres undefined), the compound was called inactive in assay [1], in assay [3], in assay [5], in assay [6], in assay [7] and in [8]. For the same compound, the Potency entry in assay [4] was “inactive”.

Take `O=c1cc(O)c(Cl)c[nH]1`: the result in assay [1], in assay [3], in [5], in assay [6], in assay [7] and in [8] was inactive. In addition, the Potency result in assay [2] and in assay [4] was “inactive” in each case.

Consider `CCCCCCCCCCCCC1CO1` (centres undefined), for which the compound was called inactive in [3], in [5], in [6], in assay [7] and in [8]. Besides, in assay [4], the Potency entry was “inactive”.

Consider `CCc1nccnc1C`, for which the compound was classed as inactive in [9], in assay [3], in assay [5], in assay [6], in assay [7] and in [8].

Regarding `C=CCOC(=O)c1ccc(C(=O)OCC=C)c(C(=O)OCC=C)c1`, the compound was called inactive in [1], in [9], in assay [5], in assay [6], in assay [7] and in assay [8]. Further, in [4], the Potency entry is “inactive”.

Take `CCCCC[Si](OCC)(OCC)OCC`: the call in assay [9], in assay [3], in assay [5], in assay [6], in [7] and in assay [8] was inactive. The Potency entry in assay [2] was “inactive”. In addition, in assay [4], the Potency is 48.6 µM (active).

Take `CO/N=C(/C(=O)N[C@@H]1C(=O)N2C(C(=O)O)=C(Cn3nnc(C)n3)CS[C@H]12)c1csc(N)n1`: the compound was called inactive in assay [1], in assay [3], in assay [5], in [6], in [7] and in [8]. Further, the Potency entry in assay [2] and in [4] was “inactive” throughout.
